The list is not random: actives were taken first. Their share in the collection is about 3.7%.
NALP3 yeast inh – NALP3 inhibition in yeast | Yeast reconstituted NLRP3/ASC/caspase-1, beta-gal luminescence, 24 h | hit rate 0.39% among 330,000 | inhibition, % at 10 µM;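 active = inhibition of 50% or more; inactive = inhibition below 50%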;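 note: plate controls were induced DMSO wells for no effect and uninduced yeast grown without galactose for full effect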
PfHsp90 set2 – growth inhibition of yeast expressing Plasmodium Hsp90; AID 504621; inhibition, % at 9.4 µM; hit rate 0.32% among 310,000; S. cerevisiae expressing PfHsp90, BacTiter-Glo ATP, 48 h; yeast lacking PDR1 and PDR3 efflux regulators;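 active = every replicate shows inhibition above about 80%, whatever the replicate mean, limit read from the data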;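 note: 0% = DMSO neutral controls and 100% = 20 µM radicicol positive controls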
tim10-1 inh – tim10-1 yeast growth inhibition; inhibition, % at 20 µM; hit rate 2.2% among 330,000; S. cerevisiae tim10-1 ts strain growth, BacTiter-Glo, 24 h;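 active = inhibition of at least 40%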;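 note: mutant grown at 25 °C; 0% = DMSO wells with yeast and 100% = wells holding no yeast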
TIM10 inh – inhibits growth of TIM10 yeast strain. S. cerevisiae TIM10 strain growth, BacTiter-Glo luminescence, 24 h. inhibition, % at 10 µM. hit rate 1.4% among 330,000;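 active = inhibition of 40% or more at the single tested concentration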;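 note: wild-type TIM10 isogenic control strain grown at permissive 25 °C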
tim23-1 inh – inhibits growth of tim23-1 mutant yeast. hit rate 1.3% among 330,000. S. cerevisiae tim23-1 growth, BacTiter-Glo luminescence, 24 h. inhibition, % at 20 µM;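 active = growth inhibition of the mutant yeast at or above 50%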;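 note: temperature-sensitive mutant grown at 25 °C; plate controls were DMSO-treated mutant yeast for no effect and medium wells lacking yeast for full effect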
tim10-1 conf – tim10-1 yeast growth inhibition, confirmed; S. cerevisiae tim10-1 ts strain growth, BacTiter-Glo, 24 h; inhibition, % at 20 µM; hit rate 56% among 7,400; shares compounds with tim10-1 inh;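 active = inhibition of yeast growth at or above a set limit in either of two repeat tests at 20 µM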;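 note: tim10-1 mutant grown at permissive 25 °C to find synthetic lethal compounds; 0% = DMSO yeast wells and 100% = medium wells without yeast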
* = called active by the depositor.

`NC(CCC(=O)O)C12CC3CC(CC(C3)C1)C2` (stereo not given) gave NALP3 yeast inh 14, PfHsp90 set2 3, tim10-1 inh 3, TIM10 inh 0 and tim23-1 inh 1.
Screening COc1ccc(NC2CCN(C3CC(=O)N(c4ccc(F)c(Cl)c4)C3=O)CC2)cc1 (stereo not given) returned NALP3 yeast inh 28, PfHsp90 set2 102*, tim10-1 inh 54*, TIM10 inh 37, tim23-1 inh 33 and tim10-1 conf 42*.
Screening Cc1ccc(-c2ocnc2C(=O)N2CCOCC2)cc1 returned NALP3 yeast inh 4, PfHsp90 set2 8, tim10-1 inh 1, TIM10 inh -12 and tim23-1 inh 6.
For COc1ccc(/C=C\C(=O)O[C@@H]2C(O)C(O[C@@H]3OC(C)[C@H](O[C@@H]4OCC(O[C@H]5O[C@H](CO)[C@@H](O)C(O)C5O)C(O)C4O)C(O)C3O)[C@H](OC(=O)[C@]34CCC(C)(C)C[C@@H]3C3=CCC5[C@@]6(C)CC(O)C(O[C@@H]7OC(CO)C(O)[C@H](O)[C@H]7O)[C@@](C)(C(=O)O)C6CC[C@@]5(C)[C@]3(CO)CC4)O[C@H]2C)cc1 (stereo not given in full) the results were NALP3 yeast inh 26, PfHsp90 set2 108*, tim10-1 inh 48*, TIM10 inh -12, tim23-1 inh 16 and tim10-1 conf 38*.
For COc1cccc(CNC(=O)CCS(=O)(=O)c2cccs2)c1 the results were NALP3 yeast inh -3, tim10-1 inh 10, TIM10 inh 2 and tim23-1 inh 3.
For CCn1ccnc1CN1CCc2c([nH]c3ccccc23)C1C(C)(C)C (stereo not given) the results were NALP3 yeast inh 3, PfHsp90 set2 -17, tim10-1 inh 47*, TIM10 inh 35, tim23-1 inh 34 and tim10-1 conf 29.
Screening CC1(C)CC(NC(=O)c2cc(COc3cccc(C(F)(F)F)c3)on2)CCO1 (stereo not given) returned NALP3 yeast inh 14, PfHsp90 set2 13, tim10-1 inh 48*, TIM10 inh 13, tim23-1 inh 31 and tim10-1 conf 19.
Screening Cc1nn(-c2ccccc2)c(Cl)c1/C=N/NS(=O)(=O)c1ccc(Br)cc1 returned NALP3 yeast inh 18, PfHsp90 set2 -12, tim10-1 inh 42*, TIM10 inh -2, tim23-1 inh 45 and tim10-1 conf 30.
c1ccc(CNc2ncnc3sc4c(c23)CCCC4)nc1 was read as NALP3 yeast inh -23, PfHsp90 set2 13, tim10-1 inh 45*, TIM10 inh -7, tim23-1 inh 42 and tim10-1 conf 36*.
`COc1ccc(/C=C/c2nc3ccccc3n2Cc2ccccc2OC)cc1` gave NALP3 yeast inh -6, PfHsp90 set2 19, tim10-1 inh 32, TIM10 inh 22 and tim23-1 inh 27.
Screening Clc1ccc(Cn2cc(/C=N/n3cnnc3)c3ccccc32)c(Cl)c1 returned NALP3 yeast inh 13, PfHsp90 set2 -17, tim10-1 inh 19, TIM10 inh -2 and tim23-1 inh 20.
`O=C1c2ccccc2NC(c2c(Cl)cccc2Cl)N1Cc1ccccc1` (stereo not given) gave NALP3 yeast inh -25, PfHsp90 set2 -20, tim10-1 inh 40*, TIM10 inh 27, tim23-1 inh 43 and tim10-1 conf 26.
COc1ccc(C(=O)n2cc(C(=O)c3cc(C)ccc3O)cn2)cc1 was read as NALP3 yeast inh 11, PfHsp90 set2 -4, tim10-1 inh 19, TIM10 inh 25 and tim23-1 inh 41.
`Cc1ccc(NC(=S)N2CCN(C3CCCCC3)CC2)cc1` gave NALP3 yeast inh 1, PfHsp90 set2 11, tim10-1 inh 2, TIM10 inh -3 and tim23-1 inh -18.
`Cn1nc(-c2ccc(Cl)cc2)c2cc(C(=O)N3CCN(C(=O)c4ccco4)CC3)sc21` gave NALP3 yeast inh 8, PfHsp90 set2 -8, tim10-1 inh 41*, TIM10 inh 24, tim23-1 inh 33 and tim10-1 conf 5.
Screening O=C(CSc1nnc(NC(=O)c2ccccc2)s1)NC1CCCC1 returned NALP3 yeast inh 12, PfHsp90 set2 12, tim10-1 inh -11, TIM10 inh -18 and tim23-1 inh 2.
Cc1ccc(CNC(=O)CCC2CCCN(C(=O)CCC(F)(F)F)C2)o1 (stereo not given) was read as NALP3 yeast inh 4, PfHsp90 set2 -27, tim10-1 inh 12, TIM10 inh 17 and tim23-1 inh 13.
C/C(=N\NC(=O)c1ccc(Cn2cc(Br)cn2)o1)c1ccc(NC(=O)c2ccoc2C)cc1 was read as NALP3 yeast inh 10, PfHsp90 set2 -6, tim10-1 inh -12, TIM10 inh -5 and tim23-1 inh -2.
`COc1ccc(C(C)=O)cc1Cn1nc(C)c([N+](=O)[O-])c1C` gave NALP3 yeast inh 8, PfHsp90 set2 -15, tim10-1 inh 13, TIM10 inh 10 and tim23-1 inh 18.
Cc1ccccc1C(=O)OCC(=O)N(C)c1ccccc1 was read as NALP3 yeast inh 5, PfHsp90 set2 -4, tim10-1 inh 52*, TIM10 inh 16, tim23-1 inh 37 and tim10-1 conf 31*.
CN(Cc1nccs1)C(=O)C1CCC(=O)N(Cc2ccccc2F)C1 (stereo not given) was read as NALP3 yeast inh 7, PfHsp90 set2 -5, tim10-1 inh 5, TIM10 inh 11 and tim23-1 inh 9.
Cc1ccccc1OCC1Cc2c(nc(N)c(C#N)c2N)O1 (stereo not given) was read as NALP3 yeast inh 7, PfHsp90 set2 21, tim10-1 inh -22, TIM10 inh 10 and tim23-1 inh -13.
For COc1cccc(C(=O)NC(c2ccccc2)C2CCCC2)c1 (stereo not given) the results were NALP3 yeast inh 8, PfHsp90 set2 -3, tim10-1 inh 18, TIM10 inh 8 and tim23-1 inh 9.
CC(=O)NC(Cc1ccccc1)C(=O)N1CCN(C(=O)c2cccs2)CC1 (stereo not given) was read as NALP3 yeast inh 16, PfHsp90 set2 16, tim10-1 inh 2, TIM10 inh -7 and tim23-1 inh 6.
`CC(C)(C)c1ccc(C(=O)CC(=O)c2cc(Cl)ccc2O)cc1` gave NALP3 yeast inh 14, PfHsp90 set2 20, tim10-1 inh 36, TIM10 inh 20 and tim23-1 inh 21.
O=C(Nc1nc(-c2cc(F)ccc2F)cs1)C1=NN(c2ccccc2)C(=O)CC1 was read as NALP3 yeast inh 14, PfHsp90 set2 -32, tim10-1 inh 45*, TIM10 inh 38, tim23-1 inh 17 and tim10-1 conf 26.
For CCOC(=O)c1ccc(NC(=O)c2nc(S(=O)(=O)Cc3ccccc3)ncc2Cl)cc1 the results were NALP3 yeast inh 2, PfHsp90 set2 9, tim10-1 inh 55*, TIM10 inh 0, tim23-1 inh 31 and tim10-1 conf 21.
